Reference: PubChem BioAssay AID720519 (National Center for Advancing Translational Sciences (NCATS), 2013)
Results filed as inconclusive are left out. Calls of active or inactive are those of the source. Calls follow the shape of the dose curve; as a rule, active = well fitted activation curve with a large enough effect; inconclusive = small, poorly fitted or top-dose-only effect; inactive = flat fitted curve, though single readings scatter.

Experiment: qHTS for Inhibitors of Cell Surface uPA Generation: Confirmatory Assay for Cherry-picked Compounds
Settings: cell surface uPA activity generation, qHTS confirmation; series mostly up to 115 µM
Procedure, shortened: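 RAW 264.7 cells at 4000/well, incubated overnight, then treated with compounds. After 24 h at 37 C, viability was read by ATPlite luminescence. An increase in signal indicates blocked uPA-dependent LF entry.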

Potency, inactive:
COc1ccc(NC(=O)Nc2nnc(N3CCCCC3C)s2)cc1OC (centres undefined)
Oc1ccc(/C=N/Nc2cccc(Cl)n2)c(O)c1
O=C(O)CCCC(=O)NCCCCc1ccccc1
CCN(C(=O)CSc1ncnc2sccc12)c1c(N)n(Cc2ccccc2)c(=O)[nH]c1=O
Cn1c(=O)c(=O)n(C)c2cc(S(=O)(=O)CCC(=O)Nc3ccc(F)cc3)ccc21
O=C(Nc1ccc2c(c1)CCC2)Nc1ccc2c(c1)OCO2
Cc1ccc(C)c(S(=O)(=O)Nc2ccccc2C(=O)Nc2cc(C)on2)c1
O=C(CSc1ccc(Cl)cc1)N1CCCC1
Cc1nc(NC(=O)COC(=O)CCc2ccccc2)c(Cl)cc1Cl
CN(/N=C/c1cc(Cl)cc(Cl)c1O)C(=S)NC(C)(C)C
CC1(c2cccc([N+](=O)[O-])c2)CC(C)(C)N(C(=O)c2ccccc2)c2ccccc21 (centres undefined)
CCC1Nc2ncnc(N3CCCCC3)c2N(Cc2ccc(Cl)cc2)C1=O (centres undefined)
CCC1(C)NC(=O)N(CC(=O)Nc2sc3c(c2C(N)=O)CCC3)C1=O (centres undefined)
C=CC[n+]1c(/C=C/c2ccc(OC(C)=O)c(OC)c2)ccc2ccccc21
C#CCOCCOCCOCCNc1nc(N2CCOCC2)nc(N2CCN(C(=O)[C@H](CCC(=O)O)n3cc([C@@H](N)CCCCN)nn3)CC2)n1
NC(=O)CC[C@H](NC(=O)c1ccc(F)cc1)C(=O)OCC(=O)Nc1c(F)c(F)c(F)c(F)c1F
O=C(c1ccc(NC(=S)NCc2ccc(Cl)cc2)cc1)N1CCCCC1
Cc1ccc(C(=O)NC(=S)Nc2ccc3[nH]c(=O)[nH]c3c2)c(C)c1
COc1ccc(N2CCN(C3CCN(S(=O)(=O)c4ccc(F)cc4)CC3)CC2)cc1
CCOC(=O)C1CCN(S(=O)(=O)c2c[nH]c(=O)[nH]c2=O)CC1
CC1C2=C(CC(C)(C)CC2=O)NC2=C1C(=O)CC(C)(C)C2
O=C(NNC(=O)c1cccnc1)c1ccncc1
Brc1ccsc1/C=N/Nc1ccccc1
Cc1cc(C)n2c(SCC#N)nnc2n1
CCCOc1ccc(CC2CCC(=O)NC2=O)cc1 (centres undefined)
COCCN(C(=O)c1ccccc1OC)c1nnc(C)s1
Cc1ccc(N=C2SCCCN2C(=O)c2cccc(N3C(=O)CCC3=O)c2)cc1Cl
COc1ccc(CC(=O)OCC(=O)NNC(=O)c2ccccc2)cc1
COc1cccc(C(=O)NCC(c2ccco2)N2CCc3ccccc3C2)c1 (centres undefined)
CCCCNC(=O)C1CCN(S(=O)(=O)c2c(C)noc2/C=C\c2ccc(OC)cc2)CC1
CCOC(=O)c1cc(-c2ccccc2C)n(CC2CC(c3ccc(OC)cc3)=NO2)n1 (centres undefined)
Cc1cc(C)cc(NC(=O)COC(=O)CCn2c(C)csc2=O)c1
CCOCc1nnc(NC(=O)C2CCN(C(=O)C3CC(=O)N(c4ccc(C)cc4)C3)CC2)s1 (centres undefined)
CCOc1ccccc1CN1CCCC(CNS(=O)(=O)c2ccc(OC)cc2)C1 (centres undefined)
COc1ccccc1-c1ccc(SCC(=O)NCCc2ccccc2)nn1
Cc1ccc2cc(C=O)c(Cl)nc2c1
C=CCn1c(SCCN2C(=O)c3ccccc3C2=O)nc2scc(-c3ccc(F)cc3)c2c1=O
CS(=O)(=O)Nc1cccc(C2=NN(S(=O)(=O)c3ccccc3)C(c3ccco3)C2)c1 (centres undefined)
COc1ccccc1N1CCN(C2CC(=O)N(c3ccccc3)C2=O)CC1 (centres undefined)
